Drawing on PubChem BioAssay (NCI), this text covers growth inhibition for 39 compounds.

Assay [1] in a line: NCI Yeast Anticancer Drug Screen. Data for the rad50 strain (AID 155).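 Further: 0% = growth of vehicle-only cultures of the same strain.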 The following applies: S. cerevisiae rad50 strain growth inhibition; at 50.0 µM; stronger effect = higher value. The method in brief: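 Readout: growth inhibition relative to vehicle-treated cultures. Compound exposure was carried out in a genetically defined yeast strain deficient in DNA damage repair.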
The nature of assay [2]: NCI Yeast Anticancer Drug Screen. Data for the mec2-1 strain (AID 157). The following applies: S. cerevisiae mec2-1 strain, at 50.0 µM, stronger effect = higher value. The method in brief:
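mec2-1 yeast strain, carrying an alteration in DNA damage repair or cell cycle control, was exposed to compounds; growth inhibition was measured relative to vehicle-treated controls.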

Assay [3] in a line: NCI Yeast Anticancer Drug Screen. Data for the sgs1 mgt1 strain (AID 161).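 Further: 0% = growth of cultures given vehicle only.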 The note with it: S. cerevisiae sgs1 mgt1 strain, at 50.0 µM, stronger effect = higher value. The method, boiled down:
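Compounds are added to genetically altered yeast, and growth is compared with cultures given vehicle alone to give percent inhibition.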

Assay [4] can be described thus: NCI Yeast Anticancer Drug Screen. Data for the cln2 rad14 strain (AID 165).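 Further: 0% = growth equal to vehicle treated cultures.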 The note with it: S. cerevisiae cln2 rad14 strain, at 50.0 µM, stronger effect = higher value. The method, boiled down: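 Yeast carrying cln2 and rad14 alterations (cell cycle control and DNA damage repair) were exposed to compounds. Growth inhibition was measured against vehicle-treated controls.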

Assay [5] is described as follows: NCI Yeast Anticancer Drug Screen. Data for the bub3 strain (AID 167). The following applies: S. cerevisiae bub3 mutant strain, at 50.0 µM, stronger effect = higher value. The method, boiled down: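 Readout: yeast growth inhibition, expressed relative to vehicle-only wells. The test organism is a mutant strain from a panel with lesions in DNA repair or checkpoint genes.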

A short description of assay [6]: NCI Yeast Anticancer Drug Screen. Data for the mlh1 rad18 strain (AID 175). The following applies: S. cerevisiae mlh1 rad18 strain growth inhibition; at 50.0 µM; stronger effect = higher value. The method in brief: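 Growth inhibition of the yeast strain was measured after compound exposure and expressed relative to vehicle-treated controls. The strain carries defined defects in DNA damage repair.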

About 79,000 compounds went through this panel and 15% of them were active in at least one assay; those are over-represented in the sample as a whole. Unmarked numbers belong to inactive results. The source made the active and inactive calls. No stated cut-off is given here; in the data, active means growth inhibition above about 70%; inactive means the rest.

For `[N-]=[N+]=C1C(=O)NC(=O)N2C3OC(CO[C@@H]12)C(O)C3O` (some centres undefined), the growth inhibition was -24.2% in assay [1]; -1.65% in assay [2]; -16.2% in assay [3]; 32.2% in assay [4]; -8.2% in assay [5]; -39% in assay [6].

As to `O=S1CCS(=O)CCS(=O)CC1` (centres undefined), the growth inhibition in assay [1] was -17.1%; in assay [2], -2.3%; in assay [3] it was -0.6%; in assay [4], -18.6%; in assay [5], -0.4%; in assay [6] it was -9.7%.

As for `CC(C)(O)C(Cc1ccccc1)c1ccccc1` (centres undefined), the growth inhibition is 0.55% in assay [1]; 7.9% in assay [2]; -16.1% in assay [3]; -2.1% in assay [4]; -23.6% in assay [5]; 0.8% in assay [6].

Consider `CC(=O)/C(C)=C\C=C(\C)C(C)=O`, for which the growth inhibition is -7.2% in assay [1]; -11.5% in assay [2]; -16.2% in assay [3]; -84.5% in assay [4]; -0.45% in assay [5]; -4.7% in assay [6].

For `Cc1ccc2c(c1)NC(C1Nc3cc(C)ccc3O1)O2` (centres undefined), the growth inhibition is -0.3% in assay [1]; -6.8% in assay [2]; -1.25% in assay [3]; -46.5% in assay [4]; -16.9% in assay [5]; -12.2% in assay [6].

With `COc1ccc(C#CCC(OC2OC(CO)C(O)C(O)C2O)C(O)c2ccc(OC)c(OC)c2)cc1OC` (centres undefined), the growth inhibition was -0.15% in assay [1]; -7.55% in assay [2]; -6.95% in assay [3]; 12% in assay [4]; -17.2% in assay [5]; -15.9% in assay [6].

`CCCSc1n[nH]c(=S)c2nc[nH]c12`: the growth inhibition in assay [1] was -2%; in assay [2] it was -24.3%; in assay [3] it was -14.8%; in assay [4], -5.5%; in assay [5], -21.8%; in assay [6], -1.15%.

Take `O=C(O)C1CCCN1Cc1cc2ccccc2c2ccccc12` (centres undefined): the growth inhibition is 11.2% in assay [1]; -11.1% in assay [2]; -25.9% in assay [3]; 8.6% in assay [4]; -3.3% in assay [5]; 26.5% in assay [6].

Turning to `O=[N+]([O-])c1ccc(N=CC2CCC=CO2)cc1` (centres undefined), the growth inhibition is -4.3% in assay [1]; 17.8% in assay [2]; -10.2% in assay [3]; -27.9% in assay [4]; -9.4% in assay [5]; -14.9% in assay [6].

Turning to `Cc1ccc(C(=O)CC2(O)C(=O)Nc3ccccc32)cc1` (centres undefined), the growth inhibition in assay [1] is 25.4%; in assay [2] it was 17.4%; in assay [3] it was 22.4%; in assay [4], 16.9%; in assay [5], 14.3%; in assay [6], 20.9%.

As to `CCOC(C)C=O` (centres undefined), the growth inhibition in assay [1] was -3.85%; in assay [2], 19.1%; in assay [3], -21.4%; in assay [4], -36%; in assay [5], -7.6%; in assay [6], -25.9%.

`COC(=O)CCSC(=S)NCc1ccccc1`: the growth inhibition in assay [1] is -14.4%; in assay [2] it was -30.1%; in assay [3], -20%; in assay [4], -222%; in assay [5] it was -3.45%; in assay [6], -12.7%.

On to `N=C(CN1CCCCC1)N1CCCCC1`, for which the growth inhibition in assay [1] was -2.5%; in assay [2] it was -15.3%; in assay [3], -5.15%; in assay [4], -58.1%; in assay [5], 10.2%; in assay [6], 12.6%.

Consider `COc1cc(C2C(C(=O)NCc3ccccc3)=C(C)NC(C)=C2C(=O)NCc2ccccc2)ccc1O`, for which the growth inhibition in assay [1] is -27.1%; in assay [2], -11.1%; in assay [3], -23.9%; in assay [4] it was -3.9%; in assay [5] it was -7%; in assay [6], -21.2%.

`O=C(O)/C=C\C(=O)Nc1ccccc1Cl`: the growth inhibition in assay [1] is -12.8%; in assay [2], -9.95%; in assay [3] it was 10.9%; in assay [4], 6.85%; in assay [5], 13.4%; in assay [6] it was -10.8%.

As for `COc1ccc(-c2cc(=O)c3ccc(C)nc3[nH]2)cc1`, the growth inhibition in assay [1] was -18.9%; in assay [2], -30.8%; in assay [3] it was -40.4%; in assay [4], -20.7%; in assay [5] it was -16.1%; in assay [6], -18.8%.

As to `OC(c1cccnc1)C(CCc1ccccn1)c1ccccn1` (centres undefined), the growth inhibition in assay [1] is 2.65%; in assay [2] it was 13.1%; in assay [3], -4.6%; in assay [4], -46%; in assay [5] it was 4.3%; in assay [6], 4%.

Consider `CCNc1nc(Cl)nc(C(Cl)(Cl)Cl)c1Cl` (tested in a mixture with another compound), for which the growth inhibition in assay [1] is 96.6% (active); in assay [2], 95.1% (active); in assay [3], 97.8% (active); in assay [4], 74.6% (active); in assay [5] it was 71% (active); in assay [6], 95.5% (active).

`CCCCCCCCCCCCSC(=O)CCC(=O)O`: the growth inhibition in assay [1] is -49.5%; in assay [2], -11.9%; in assay [3], 13.8%; in assay [4] it was -29.9%; in assay [5], 1.85%; in assay [6], 10.1%.

In the case of `COc1ccc(/C(=N/NS(=O)(=O)c2ccc([N+](=O)[O-])cc2)C2COC(=O)C2)cc1OC` (centres undefined), the growth inhibition was 6.15% in assay [1]; -9% in assay [2]; 3.25% in assay [3]; -13.4% in assay [4]; 14% in assay [5]; 2.25% in assay [6].

With `O=C(c1ccccc1)c1ccc2[nH]ccc(=O)c2c1`, the growth inhibition is -4.7% in assay [1]; 0.5% in assay [2]; -3.7% in assay [3]; -31.1% in assay [4]; -7.85% in assay [5]; 4.3% in assay [6].

In the case of `CCCCc1c(O)c2c(=O)n(C)c(=O)n3c4ccccc4n(c1=O)c23`, the growth inhibition was -1.55% in assay [1]; -9.7% in assay [2]; -1% in assay [3]; -22.1% in assay [4]; -0.3% in assay [5]; 10.8% in assay [6].

Take `CCN(CC)CCNc1nnc(NCCN(CC)CC)c2cc3ccccc3cc12`: the growth inhibition is 3.75% in assay [1]; 21% in assay [2]; -10.1% in assay [3]; -4.45% in assay [4]; -0.25% in assay [5]; 6.8% in assay [6].

Consider `CCCCCCCCCCCCCCCCCCCCOC1OC(COC(C)=O)C(OC(C)=O)C(OC(C)=O)C1OC(C)=O` (centres undefined), for which the growth inhibition in assay [1] was -21.3%; in assay [2] it was -14.2%; in assay [3] it was -16.9%; in assay [4], 12%; in assay [5], -5.7%; in assay [6], -20.4%.

Consider `CC(O)CCC(C)(C)[N+](=O)[O-]` (centres undefined), for which the growth inhibition in assay [1] was 3.15%; in assay [2], -6.85%; in assay [3], 0.1%; in assay [4] it was 10.8%; in assay [5] it was 0.25%; in assay [6], -0.9%.

Turning to `CNC(=O)C1CCC(=O)N1CN(C(C)=O)c1ccccc1` (centres undefined), the growth inhibition in assay [1] was 3.85%; in assay [2], 13.9%; in assay [3], -12.9%; in assay [4] it was 13.7%; in assay [5], -13.9%; in assay [6], -63.5%.

For `O=S(=O)(O)c1ccccc1`, the growth inhibition in assay [1] is -16.6%; in assay [2], -8.5%; in assay [3], -6.05%; in assay [4] it was -2.25%; in assay [5] it was 0.15%; in assay [6] it was 1.25%.

For the compound `O=C(O)Cc1ccc(-c2ccccc2)cc1`, the growth inhibition in assay [1] is 29.1%; in assay [2], 23.6%; in assay [3], 21.2%; in assay [4], 6.45%; in assay [5], 20.5%; in assay [6] it was 25.4%.

In the case of `Cc1cc(C(N)=O)c2ccccc2n1`, the growth inhibition in assay [1] was -11%; in assay [2], -47.2%; in assay [3], -15.7%; in assay [4], 11.4%; in assay [5], -34.4%; in assay [6], -6.25%.

For `Cc1nc2ccc(Cl)cc2c(-n2ccnc2)c1CCn1ccnc1`, the growth inhibition in assay [1] was -11.6%; in assay [2], -4.6%; in assay [3], -3.55%; in assay [4], -0.5%; in assay [5] it was 9.25%; in assay [6], -3.7%.

Regarding `CC(=O)Oc1cc(OC(C)=O)c2c(c1C)CC[C@@H]1[C@@H]2CC[C@]2(C)[C@@H](OC(C)=O)CC[C@@H]12`, the growth inhibition was 18.1% in assay [1]; 10.1% in assay [2]; -0.25% in assay [3]; -17% in assay [4]; -5.3% in assay [5]; 34.3% in assay [6].

As to `COC(=O)C(/C(=N/NC(N)=O)C(=O)Nc1c(C)cccc1C(C)(C)C)c1nc2ccc(Cl)cc2[nH]c1=O` (centres undefined), the growth inhibition in assay [1] was -3.9%; in assay [2], -15.7%; in assay [3] it was -7.4%; in assay [4] it was 3.3%; in assay [5], -11.2%; in assay [6], 0.1%.

Take `O=C1c2cc([N+](=O)[O-])ccc2-c2c(S)cccc21`: the growth inhibition in assay [1] was 2.25%; in assay [2] it was 5.25%; in assay [3] it was -10.2%; in assay [4] it was -4.7%; in assay [5], 25.8%; in assay [6], -16.3%.

Turning to `C#CCNC(=O)CCC(N)C(=O)O` (centres undefined), the growth inhibition was -0.1% in assay [1]; -15.2% in assay [2]; -14.8% in assay [3]; 3.05% in assay [4]; -11.8% in assay [5]; 2.65% in assay [6].

Take `CCOC(=O)c1nc(SC)sc1NC(=O)c1ccc(OC)cc1`: the growth inhibition in assay [1] was 12.8%; in assay [2] it was -7.3%; in assay [3], 13.1%; in assay [4], 6.2%; in assay [5] it was 17.7%; in assay [6], -4.65%.

Consider `OCC1NCCCC1O` (centres undefined), for which the growth inhibition in assay [1] is -17.5%; in assay [2], -25.6%; in assay [3] it was -22.9%; in assay [4] it was -8.55%; in assay [5], -18.1%; in assay [6], -10%.

`O=c1cc(-c2ccccc2)c2ccc(O)cc2o1`: the growth inhibition in assay [1] is -11.8%; in assay [2] it was 1.45%; in assay [3] it was 20.4%; in assay [4], 3%; in assay [5] it was 2%; in assay [6] it was -1.2%.

`C=CCOCn1cc(C)c(=O)[nH]c1=O`: the growth inhibition in assay [1] is 5.6%; in assay [2], 17.4%; in assay [3], 36.4%; in assay [4] it was 5.5%; in assay [5] it was 6.5%; in assay [6], 17.4%.

Turning to `O=C(Cn1c2c(c3ccccc31)CCCC2)NC1CCCCC1`, the growth inhibition in assay [1] is 2.6%; in assay [2], -28.4%; in assay [3], 21.9%; in assay [4], 30.3%; in assay [5], 1.25%; in assay [6], 9.7%.
